Results published in PubChem BioAssay AID1159580 (chemical genetic matrix, 2015).
The campaign covered roughly 5,500 compounds. About 2,000 (36%) were called active. Roughly 18% stayed inconclusive and do not appear here. Cut-off read from the data, not from the text of the source: active = normalized growth mostly below about 0.91 (no sharp cut-off); inconclusive = no clear call, values can overlap the other calls; inactive = mostly above about 0.92. The list shows a part of the results.

Experiment: chemical genetic growth profiling, strain panel (AID 1159580);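 note: tested at 20 µM; growth read once vehicle control cultures reached saturation at 30 °C; 1 = growth at the plate median or of vehicle wells; lower values mean less growth of the strain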
Conditions: growth OD

Measured: normalized growth

CNNC
inactive: S. cerevisiae deletion strains, locus YJR075W, strain HOC1, active compounds read low 1.02 | S. cerevisiae deletion strains, locus YKL009W, strain mrt4, active compounds read low 0.981 | S. cerevisiae deletion strains, locus YKL068W, active compounds read low 1.01 | S. cerevisiae deletion strains, locus YKL085W, strain MDH1 (second series), active compounds read low 1.01 | S. cerevisiae deletion strains, locus YKL085W, strain MDH1, active compounds read low 1.01 | S. cerevisiae deletion strains, locus YKL160W, strain elf1, active compounds read low 0.99 | S. cerevisiae deletion strains, locus YKL190W, strain CNB1, active compounds read low 1.02 | S. cerevisiae deletion strains, locus YKR001C, strain vps1, active compounds read low 1.01 | S. cerevisiae deletion strains, locus YKR026C, strain gcn3, active compounds read low 1.02 | S. cerevisiae deletion strains, locus YKR091W, strain srl3, active compounds read low 1.02 | S. cerevisiae deletion strains, locus YLL001W, strain dnm1, active compounds read low 1.02 | S. cerevisiae deletion strains, locus YLL026W, active compounds read low 1 | S. cerevisiae deletion strains, locus YLL041C, strain sdh2, active compounds read low 1.02 | S. cerevisiae deletion strains, locus YLR027C, strain aat2, active compounds read low 1.01 | S. cerevisiae deletion strains, locus YLR039C, strain RIC1, active compounds read low 1.09 | S. cerevisiae deletion strains, locus YLR058C, strain SHM2, active compounds read low 1.02 | S. cerevisiae deletion strains, locus YLR102C, strain apc9, active compounds read low 0.998 | S. cerevisiae deletion strains, locus YLR221C, strain rsa3, active compounds read low 1.01 | S. cerevisiae deletion strains, locus YLR258W, strain gsy2, active compounds read low 1.01 | S. cerevisiae deletion strains, locus YLR262C, strain YPT6 (second series), active compounds read low 1.01 | S. cerevisiae deletion strains, locus YLR262C, strain YPT6, active compounds read low 1.09 | S. cerevisiae deletion strains, locus YLR268W, strain sec22, active compounds read low 1.02 | S. cerevisiae deletion strains, locus YLR320W, strain mms22, active compounds read low 1.01 | S. cerevisiae deletion strains, locus YLR330W, strain CHS5, active compounds read low 1.02 | S. cerevisiae deletion strains, locus YLR342W, strain FKS1 (second series), active compounds read low 1.01 | S. cerevisiae deletion strains, locus YLR342W, strain FKS1, active compounds read low 1.01 | S. cerevisiae deletion strains, locus YLR357W, strain rsc2, active compounds read low 0.986 | S. cerevisiae deletion strains, locus YLR370C, strain arc18, active compounds read low 1.01 | S. cerevisiae deletion strains, locus YLR371W, strain rom2, active compounds read low 1 | S. cerevisiae deletion strains, locus YLR384C, strain iki3, active compounds read low 1.01 | S. cerevisiae deletion strains, locus YLR418C, strain cdc73, active compounds read low 0.997 | S. cerevisiae deletion strains, locus YML016C, strain PPZ1, active compounds read low 1.02 | S. cerevisiae deletion strains, locus YML032C, strain rad52, active compounds read low 0.97 | S. cerevisiae deletion strains, locus YML120C, strain ndi1, active compounds read low 1.03 | S. cerevisiae deletion strains, locus YML124C, strain tub3, active compounds read low 1.01 | S. cerevisiae deletion strains, locus YMR058W, strain fet3, active compounds read low 1.01 | S. cerevisiae deletion strains, locus YMR078C, strain ctf18, active compounds read low 0.994 | S. cerevisiae deletion strains, locus YMR125W, strain sto1, active compounds read low 1 | S. cerevisiae deletion strains, locus YMR129W, active compounds read low 0.999 | S. cerevisiae deletion strains, locus YMR205C, strain PFK2, active compounds read low 1.02 | S. cerevisiae deletion strains, locus YMR223W, strain ubp8, active compounds read low 1 | S. cerevisiae deletion strains, locus YMR231W, strain pep5, active compounds read low 1.01 | S. cerevisiae deletion strains, locus YMR263W, strain SAP30, active compounds read low 1.03 | S. cerevisiae deletion strains, locus YMR307W, strain GAS1, active compounds read low 1.04 | S. cerevisiae deletion strains, locus YNL067W, strain RPL9B, active compounds read low 1.03 | S. cerevisiae deletion strains, locus YNL071W, strain lat1, active compounds read low 0.989 | S. cerevisiae deletion strains, locus YNL128W, strain TEP1, active compounds read low 1.03 | S. cerevisiae deletion strains, locus YNL153C, strain GIM3, active compounds read low 1.03 | S. cerevisiae deletion strains, locus YNL209W, strain ssb2, active compounds read low 1.01 | S. cerevisiae deletion strains, locus YNL233W, strain BNI4, active compounds read low 1.03 | S. cerevisiae deletion strains, locus YNL248C, strain rpa49, active compounds read low 1.03 | S. cerevisiae deletion strains, locus YNL250W, strain rad50, active compounds read low 0.997 | S. cerevisiae deletion strains, locus YNL271C, strain bni1, active compounds read low 1.01 | S. cerevisiae deletion strains, locus YNL298W, strain CLA4, active compounds read low 0.994 | S. cerevisiae deletion strains, locus YNL307C, strain MCK1, active compounds read low 0.998 | S. cerevisiae deletion strains, locus YNL322C, strain KRE1 (second series), active compounds read low 1.02 | S. cerevisiae deletion strains, locus YNL322C, strain KRE1, active compounds read low 1.03 | S. cerevisiae deletion strains, locus YNR049C, strain mso1, active compounds read low 1 | S. cerevisiae deletion strains, locus YNR052C, strain pop2, active compounds read low 0.994 | S. cerevisiae deletion strains, locus YOL006C, strain TOP1, active compounds read low 1.08 | S. cerevisiae deletion strains, locus YOL012C, strain htz1 1.09 | S. cerevisiae deletion strains, locus YOL147C, strain pex11, active compounds read low 0.995 | S. cerevisiae deletion strains, locus YOR001W, strain rrp6, active compounds read low 1.02 | S. cerevisiae deletion strains, locus YOR061W, strain CKA2, active compounds read low 1.02 | S. cerevisiae deletion strains, locus YOR069W, strain VPS5, active compounds read low 1.01 | S. cerevisiae deletion strains, locus YOR070C, strain gyp1, active compounds read low 1.01 | S. cerevisiae deletion strains, locus YOR080W, strain dia2, active compounds read low 0.99 | S. cerevisiae deletion strains, locus YOR083W, strain WHI5, active compounds read low 1.01 | S. cerevisiae deletion strains, locus YOR106W, strain vam3, active compounds read low 1.02 | S. cerevisiae deletion strains, locus YOR136W, strain idh2, active compounds read low 0.994 | S. cerevisiae deletion strains, locus YOR144C, strain elg1, active compounds read low 1 | S. cerevisiae deletion strains, locus YOR184W, strain ser1, active compounds read low 1 | S. cerevisiae deletion strains, locus YOR265W, strain rbl2, active compounds read low 1.02 | S. cerevisiae deletion strains, locus YOR270C, strain vph1, active compounds read low 1.1 | S. cerevisiae deletion strains, locus YOR290C, strain snf2, active compounds read low 1.03 | S. cerevisiae deletion strains, locus YOR316C, strain cot1, active compounds read low 1.01 | S. cerevisiae deletion strains, locus YPL051W, strain arl3, active compounds read low 1 | S. cerevisiae deletion strains, locus YPL055C, strain LGE1, active compounds read low 1.06 | S. cerevisiae deletion strains, locus YPL078C, strain atp4, active compounds read low 1.01 | S. cerevisiae deletion strains, locus YPL106C, strain sse1, active compounds read low 1 | S. cerevisiae deletion strains, locus YPL240C, strain hsp82, active compounds read low 1.01 | S. cerevisiae deletion strains, locus YPL241C, strain CIN2, active compounds read low 1.02 | S. cerevisiae deletion strains, locus YPR119W, strain clb2, active compounds read low 1 | S. cerevisiae deletion strains, locus YPR141C, strain kar3, active compounds read low 1.01 | S. cerevisiae deletion strains, locus YPR163C, strain tif3, active compounds read low 0.994 | S. cerevisiae deletion strains, locus YPR167C, strain met16, active compounds read low 1 | S. cerevisiae deletion strains, strain wtn01, active compounds read low 1.02 | S. cerevisiae strains, strain wild type, active compounds read low 1.01
